# Legend:
# [1] = system: BUB1; set-up: species or system human, MV4-11 + K-562 + COLO205 + SK-N-BE2 + OVCAR-8; conditions: read-out: apparent Kd; compound concentrations: 100 nM and 1000 nM (sheet 'Samples'), CATDS: 2.1802873020005002E-2; n = 1
# [2] = system: CDC42BPA; set-up: species or system human, MV4-11 + K-562 + COLO205 + SK-N-BE2 + OVCAR-8; conditions: read-out: apparent Kd; compound concentrations: 100 nM and 1000 nM (sheet 'Samples'), CATDS: 2.9689579346921902E-2; n = 1
# [3] = system: CDC42BPB; set-up: species or system human, MV4-11 + K-562 + COLO205 + SK-N-BE2 + OVCAR-8; conditions: read-out: apparent Kd; compound concentrations: 100 nM and 1000 nM (sheet 'Samples'), CATDS: 2.9604428475736501E-2; n = 1
# [4] = system: CDC42BPG; set-up: species or system human, MV4-11 + K-562 + COLO205 + SK-N-BE2 + OVCAR-8; conditions: read-out: apparent Kd; compound concentrations: 100 nM and 1000 nM (sheet 'Samples'), CATDS: 3.5199852415490701E-2; n = 1
# [5] = system: CDC7; set-up: species or system human, MV4-11 + K-562 + COLO205 + SK-N-BE2 + OVCAR-8; conditions: read-out: apparent Kd; compound concentrations: 100 nM and 1000 nM (sheet 'Samples'), CATDS: 2.6746378417374699E-2; n = 1
# [6] = system: CDK4; set-up: species or system human, MV4-11 + K-562 + COLO205 + SK-N-BE2 + OVCAR-8; conditions: read-out: apparent Kd; compound concentrations: 100 nM and 1000 nM (sheet 'Samples'), CATDS: 2.4664855297043799E-2; n = 1
# [7] = system: CLK4; set-up: species or system human, MV4-11 + K-562 + COLO205 + SK-N-BE2 + OVCAR-8; conditions: read-out: apparent Kd; compound concentrations: 100 nM and 1000 nM (sheet 'Samples'), CATDS: 2.52027212323017E-2; n = 1
# [8] = system: DYRK1A; set-up: species or system human, MV4-11 + K-562 + COLO205 + SK-N-BE2 + OVCAR-8; conditions: read-out: apparent Kd; compound concentrations: 100 nM and 1000 nM (sheet 'Samples'), CATDS: 2.7886290868283401E-2; n = 1
# [9] = system: GSK3A; set-up: species or system human, MV4-11 + K-562 + COLO205 + SK-N-BE2 + OVCAR-8; conditions: read-out: apparent Kd; compound concentrations: 100 nM and 1000 nM (sheet 'Samples'), CATDS: 3.2478486549428802E-2; n = 1
# [10] = system: GSK3B; set-up: species or system human, MV4-11 + K-562 + COLO205 + SK-N-BE2 + OVCAR-8; conditions: read-out: apparent Kd; compound concentrations: 100 nM and 1000 nM (sheet 'Samples'), CATDS: 2.76286010769239E-2; n = 1
# [11] = system: NNT; set-up: species or system human, MV4-11 + K-562 + COLO205 + SK-N-BE2 + OVCAR-8; conditions: read-out: apparent Kd; compound concentrations: 100 nM and 1000 nM (sheet 'Samples'), CATDS: 2.2589714418096801E-2; n = 1
# [12] = system: PIM1; set-up: species or system human, MV4-11 + K-562 + COLO205 + SK-N-BE2 + OVCAR-8; conditions: read-out: apparent Kd; compound concentrations: 100 nM and 1000 nM (sheet 'Samples'), CATDS: 3.4638112150075201E-2; n = 1
# [13] = system: PKN1; set-up: species or system human, MV4-11 + K-562 + COLO205 + SK-N-BE2 + OVCAR-8; conditions: read-out: apparent Kd; compound concentrations: 100 nM and 1000 nM (sheet 'Samples'), CATDS: 6.9293964383533801E-2; n = 1
# [14] = system: PKN2; set-up: species or system human, MV4-11 + K-562 + COLO205 + SK-N-BE2 + OVCAR-8; conditions: read-out: apparent Kd; compound concentrations: 100 nM and 1000 nM (sheet 'Samples'), CATDS: 0.13828274878435901; n = 1
# [15] = system: PKN3; set-up: species or system human, MV4-11 + K-562 + COLO205 + SK-N-BE2 + OVCAR-8; conditions: read-out: apparent Kd; compound concentrations: 100 nM and 1000 nM (sheet 'Samples'), CATDS: 2.6445492378014E-2; n = 1
# [16] = system: PRKACA; set-up: species or system human, MV4-11 + K-562 + COLO205 + SK-N-BE2 + OVCAR-8; conditions: read-out: apparent Kd; compound concentrations: 100 nM and 1000 nM (sheet 'Samples'), CATDS: 2.2371204771335199E-2; n = 1
# [17] = system: PRKCA; set-up: species or system human, MV4-11 + K-562 + COLO205 + SK-N-BE2 + OVCAR-8; conditions: read-out: apparent Kd; compound concentrations: 100 nM and 1000 nM (sheet 'Samples'), CATDS: 3.9494099322939E-2; n = 1
# [18] = system: PRKCB; set-up: species or system human, MV4-11 + K-562 + COLO205 + SK-N-BE2 + OVCAR-8; conditions: read-out: apparent Kd; compound concentrations: 100 nM and 1000 nM (sheet 'Samples'), CATDS: 4.76963750103866E-2; n = 1
# [19] = system: PRKCD; set-up: species or system human, MV4-11 + K-562 + COLO205 + SK-N-BE2 + OVCAR-8; conditions: read-out: apparent Kd; compound concentrations: 100 nM and 1000 nM (sheet 'Samples'), CATDS: 6.0948363535237499E-2; n = 1
# [20] = system: PRKCI; set-up: species or system human, MV4-11 + K-562 + COLO205 + SK-N-BE2 + OVCAR-8; conditions: read-out: apparent Kd; compound concentrations: 100 nM and 1000 nM (sheet 'Samples'), CATDS: 3.5414471461485103E-2; n = 1
# [21] = system: PRKCQ; set-up: species or system human, MV4-11 + K-562 + COLO205 + SK-N-BE2 + OVCAR-8; conditions: read-out: apparent Kd; compound concentrations: 100 nM and 1000 nM (sheet 'Samples'), CATDS: 2.3037545247832199E-2; n = 1
# [22] = system: PRKG1; set-up: species or system human, MV4-11 + K-562 + COLO205 + SK-N-BE2 + OVCAR-8; conditions: read-out: apparent Kd; compound concentrations: 100 nM and 1000 nM (sheet 'Samples'), CATDS: 3.8596421043345E-2; n = 1
# [23] = system: PRKX;PRKY; set-up: species or system human, MV4-11 + K-562 + COLO205 + SK-N-BE2 + OVCAR-8; conditions: read-out: apparent Kd; compound concentrations: 100 nM and 1000 nM (sheet 'Samples'), CATDS: 4.0324961931199298E-2; n = 1
# [24] = molecular target: Q6ZSR9 (human, UniProt Q6ZSR9); set-up: species or system MV4-11 + K-562 + COLO205 + SK-N-BE2 + OVCAR-8; conditions: read-out: apparent Kd; compound concentrations: 100 nM and 1000 nM (sheet 'Samples'), CATDS: 2.23637013148167E-2; n = 1
# [25] = system: ROCK1; set-up: species or system human, MV4-11 + K-562 + COLO205 + SK-N-BE2 + OVCAR-8; conditions: read-out: apparent Kd; compound concentrations: 100 nM and 1000 nM (sheet 'Samples'), CATDS: 0.20486846489085001; n = 1
# [26] = system: ROCK2; set-up: species or system human, MV4-11 + K-562 + COLO205 + SK-N-BE2 + OVCAR-8; conditions: read-out: apparent Kd; compound concentrations: 100 nM and 1000 nM (sheet 'Samples'), CATDS: 0.25564914108925302; n = 1
# [27] = system: RPS6KA3; set-up: species or system human, MV4-11 + K-562 + COLO205 + SK-N-BE2 + OVCAR-8; conditions: read-out: apparent Kd; compound concentrations: 100 nM and 1000 nM (sheet 'Samples'), CATDS: 2.2411381111350701E-2; n = 1
# [28] = system: RPS6KA4; set-up: species or system human, MV4-11 + K-562 + COLO205 + SK-N-BE2 + OVCAR-8; conditions: read-out: apparent Kd; compound concentrations: 100 nM and 1000 nM (sheet 'Samples'), CATDS: 2.93060004016619E-2; n = 1
# [29] = system: RPS6KA5; set-up: species or system human, MV4-11 + K-562 + COLO205 + SK-N-BE2 + OVCAR-8; conditions: read-out: apparent Kd; compound concentrations: 100 nM and 1000 nM (sheet 'Samples'), CATDS: 7.09289008095534E-2; n = 1
# [30] = system: RPS6KB1; set-up: species or system human, MV4-11 + K-562 + COLO205 + SK-N-BE2 + OVCAR-8; conditions: read-out: apparent Kd; compound concentrations: 100 nM and 1000 nM (sheet 'Samples'), CATDS: 3.4363243173278199E-2; n = 1
# Chain of Q6ZSR9 (Q6ZSR9 whole entry, looked up): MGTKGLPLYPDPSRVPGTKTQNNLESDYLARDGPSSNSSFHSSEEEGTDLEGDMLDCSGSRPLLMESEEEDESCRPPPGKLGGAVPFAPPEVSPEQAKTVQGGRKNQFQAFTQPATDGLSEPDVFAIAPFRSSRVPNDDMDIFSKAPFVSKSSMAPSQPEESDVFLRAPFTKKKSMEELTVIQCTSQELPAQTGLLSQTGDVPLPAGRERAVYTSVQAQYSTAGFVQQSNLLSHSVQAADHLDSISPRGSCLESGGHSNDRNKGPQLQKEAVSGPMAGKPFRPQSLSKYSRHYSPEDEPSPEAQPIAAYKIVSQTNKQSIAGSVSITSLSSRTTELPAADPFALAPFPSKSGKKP
smiles,measurement,setting,value
CCn1c(-c2nonc2N)nc2cncc(C(=O)NCCNC)c21 [GW876790X],potency estimated from few doses,[1],2400 nM
same,potency estimated from few doses,[2],783 nM
same,potency estimated from few doses,[3],790 nM
same,potency estimated from few doses,[4],498 nM
same,potency estimated from few doses,[5],1080 nM
same,potency estimated from few doses,[6],1430 nM
same,potency estimated from few doses,[7],1320 nM
same,potency estimated from few doses,[8],944 nM
same,potency estimated from few doses,[9],612 nM
same,potency estimated from few doses,[10],971 nM
same,potency estimated from few doses,[11],2030 nM
same,potency estimated from few doses,[12],519 nM
same,potency estimated from few doses,[13],118 nM
same,potency estimated from few doses,[14],35.1 nM
same,potency estimated from few doses,[15],1120 nM
same,potency estimated from few doses,[16],2120 nM
same,potency estimated from few doses,[17],378 nM
same,potency estimated from few doses,[18],249 nM
same,potency estimated from few doses,[19],152 nM
same,potency estimated from few doses,[20],491 nM
same,potency estimated from few doses,[21],1870 nM
same,potency estimated from few doses,[22],399 nM
same,potency estimated from few doses,[23],361 nM
same,potency estimated from few doses,[24],2130 nM
same,potency estimated from few doses,[25],19.1 nM
same,potency estimated from few doses,[26],13.9 nM
same,potency estimated from few doses,[27],2110 nM
same,potency estimated from few doses,[28],813 nM
same,potency estimated from few doses,[29],113 nM
same,potency estimated from few doses,[30],529 nM
